Reference: PubChem BioAssay AID2238 (Southern Research Specialized Biocontainment Screening …, 2010)
Calls of active or inactive are those of the source. No rule for the calls is given here.

Test: antiviral protection of cells from WNV – synthesized analogs, SAR follow-up (AID 2238)
Conditions: West Nile virus CPE inhibition in cells; max CPE inhibition: measured here: maximum CPE inhibition observed, at 40 µM, stronger effect = higher value unless noted; series mostly up to 40 µM; CPE inhibition: at the top concentration
In the case of CN(C)CCCN1c2ccc([N+](=O)[O-])cc2CCc2cc([N+](=O)[O-])ccc21, the max CPE inhibition was 80.3% [measured here: maximum CPE inhibition observed, at 20 µM, stronger effect = higher value]. For O=C(CSc1nc2ccccc2c(=O)n1-c1ccc(Cl)cc1)Nc1ccc2c(c1)CCC2, the max CPE inhibition was 45.5% [measured here: maximum CPE inhibition observed, at 20 µM, stronger effect = higher value]. In the case of Nc1ccc2nc3n(c(=O)c2c1)CCC3, the “CPE inhibition” value was 1.56% (inactive) and the max CPE inhibition was 1.56%. Work on O=C(CSc1nc2ccccc2c(=O)n1-c1ccccc1)Nc1ccc2c(c1)CCC2 yielded a max CPE inhibition of 72%. For Cc1cccc2c(=O)n3c(nc12)CCC3, the max CPE inhibition was 1.97% and the “CPE inhibition” value was 1.97% (inactive). In the case of CCCN1CCN(CCCNC(=O)c2cc3c(s2)-c2c(C)cccc2OC3)CC1, the max CPE inhibition was 42.7% [measured here: maximum CPE inhibition observed, at 10 µM, stronger effect = higher value]. Brc1ccc2c(c1)CN1CCCC1=N2 showed a max CPE inhibition of 54.9%. For COc1ccc(-c2csc(NC(=O)c3cccc(Cl)c3)n2)cc1, the max CPE inhibition was 1.98% and the “CPE inhibition” value was 1.24% (inactive). With O=C(Nc1nc(-c2ccccc2)cs1)c1ccccc1Cl the “CPE inhibition” value was 0.31% (inactive) and the max CPE inhibition was 0.47% [measured here: maximum CPE inhibition observed, at 0.16 µM, stronger effect = higher value]. Work on COc1ccc(-c2csc(N(CCCN(C)C)C(=O)c3ccccc3Cl)n2)cc1 yielded a max CPE inhibition of 69.5%. In the case of CC1CCCN(CCCNC(=O)c2cc3c(s2)-c2ccccc2OC3)C1 (stereo not given), the max CPE inhibition was 71.4% [measured here: maximum CPE inhibition observed, at 10 µM, stronger effect = higher value].
